# From the supplement of paper PMC6411743
# ± gives the standard deviation of the averaged measurements. Targets with the largest changes are over-represented here; the source holds about 5,400 in all.
# Molecular target: T1, UniProt Q9NPI1|Q9NPI1-2
# T1 sequence (whole entry): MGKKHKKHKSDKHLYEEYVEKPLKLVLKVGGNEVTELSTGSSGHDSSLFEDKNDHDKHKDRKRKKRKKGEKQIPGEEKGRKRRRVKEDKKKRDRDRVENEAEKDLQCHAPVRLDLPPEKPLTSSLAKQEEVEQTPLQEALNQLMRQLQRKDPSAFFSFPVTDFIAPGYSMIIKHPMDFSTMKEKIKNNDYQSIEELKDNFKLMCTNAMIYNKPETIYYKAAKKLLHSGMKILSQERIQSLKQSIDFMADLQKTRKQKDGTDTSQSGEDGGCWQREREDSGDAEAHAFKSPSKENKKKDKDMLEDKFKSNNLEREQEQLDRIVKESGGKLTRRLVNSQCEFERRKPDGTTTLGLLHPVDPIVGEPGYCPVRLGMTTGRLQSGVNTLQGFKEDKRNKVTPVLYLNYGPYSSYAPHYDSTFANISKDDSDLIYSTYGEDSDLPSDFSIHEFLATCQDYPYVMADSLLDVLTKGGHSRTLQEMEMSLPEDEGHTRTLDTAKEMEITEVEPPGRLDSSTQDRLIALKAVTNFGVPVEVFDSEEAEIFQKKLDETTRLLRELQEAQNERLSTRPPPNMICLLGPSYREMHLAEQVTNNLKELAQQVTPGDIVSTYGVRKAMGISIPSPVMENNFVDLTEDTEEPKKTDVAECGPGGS
# Assay: NP40-soluble protein abundance relative to vehicle (solubility fold change) (ratio); higher = more soluble protein in presence of GTP
# Description: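 Solubility proteome profiling in Jurkat crude lysate. Lysate was treated with Mg-GTP (0.1-10 mM) for 10 min at room temperature and 3 min at 37 °C, then solubilised with 0.8% NP40 and benzonase, followed by ultracentrifugation. Proteins were quantified by TMT10 LC-MS/MS; the value is the NP40-soluble abundance relative to the NP40-processed vehicle, from 3 independent experiments.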
structure (smiles),measurement,setting,value
Nc1nc2c(ncn2[C@@H]2O[C@H](COP(=O)(O)OP(=O)(O)OP(=O)(O)O)[C@@H](O)[C@H]2O)c(=O)[nH]1 [guanosine triphosphate],NP40-soluble protein abundance,concentration: 0.1mM,1.09 ± 0.029
same,NP40-soluble protein abundance,concentration: 0.5mM,1.11 ± 0.036
same,NP40-soluble protein abundance,concentration: 1mM,1.22 ± 0.041
same,NP40-soluble protein abundance,concentration: 2mM,1.36 ± 0.098
same,NP40-soluble protein abundance,concentration: 4mM,1.4 ± 0.18
same,NP40-soluble protein abundance,concentration: 6mM,1.47 ± 0.2
same,NP40-soluble protein abundance,concentration: 8mM,1.58 ± 0.32
same,NP40-soluble protein abundance,concentration: 10mM,1.56 ± 0.28
